Calls of active or inactive are those of the source. The calls were made as follows: active = hit-call score of the fitted dose curve at least 0.9, where 1 is the maximum; inactive = score below 0.9.
Test: CCTE_Mundy_HCI_Cortical_NOG_NeuriteCount: CCTE's Neurite Outgrowth Assay in rat cortical cells for Neurite Count, Mundy Lab (AID 2284212);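 also: cells fixed about two days after chemical exposure began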
Protocol: CCTE_Mundy_HCI_Cortical_NOG is a multiplexed, cell-based-readout assay that uses rat primary cortical cells with measurements taken at 50.33 hours after chemical dosing in a microplate: 96-well plate.CCTE_Mundy_HCI_Cortical_NOG_NeuriteCount is one of four components of the CCTE_Mundy_HCI_Cortical_NOG assay. It measures neurite outgrowth related to the number of neurites using High Content Imaging of fluorescently labelled markers.[…] Using a type of morphology reporter, loss -of-signal activity can be used to understand developmental effects.
Exposure starts 2 hours post-plating by adding 10 ul of the working solution to 90 ul of media in the wells for a 1/10 dilution. Forty-eight hours after chemical treatment cells are fixed by direct addition of 100 ul of warm (37C) Dulbecco's phosphate buffered saline (DPBS) fixative solution containing 8% paraformaldehyde, 8% sucrose, and 0.1% of 3 mg/ml Hoechst 33342 into each well. Primary antibodies are prepared by dilution in Immunocytochemical Staining Buffer (ISB), 10X Dulbecco's PBS, 0.1% Saponin, 5% Bovine Serum Albumin, 0.5% NaN3 (Sodium Azide) and betaIII-tubulin (rabbit anti-betaIII-tubulin, 1:800) followed by Alexa Fluor-488 secondary (1:500) to label neuronal cell bodies and neurites. A Cellomics ArrayScan VTi HCS Reader is used for automated image acquisition and analysis of neurite outgrowth.

Structure (SMILES) | outcome | AC50
CS(=O)(=O)c1ccc(C(=O)C2C(=O)CCCC2=O)c(Cl)c1COCC(F)(F)F | inactive | –
Cc1cc(C(F)(C(F)(F)F)C(F)(F)F)ccc1NC(=O)c1cccc(I)c1C(=O)NC(C)(C)CS(C)(=O)=O | inactive | –
Cc1ccccc1OP(=O)(Oc1ccccc1C)Oc1ccccc1C | – | 19.2 µM (active)
CC1(C)[C@H](C(=O)O[C@H](C#N)c2cccc(Oc3ccccc3)c2)[C@@H]1/C=C(\Cl)C(F)(F)F | – | 19.9 µM (active)
OC(Cc1ccccc1Cl)(Cn1[nH]cnc1=S)C1(Cl)CC1 (centres undefined) | inactive | –
CCOCn1c(-c2ccc(Cl)cc2)c(C#N)c(Br)c1C(F)(F)F | – | 23.2 µM (active)
CNC(=O)CSP(=O)(OC)OC | inactive | –
NC(=O)c1ccc(N)nc1 | – | 14.5 µM (active)
CC(C)[C@@H](Nc1ccc(C(F)(F)F)cc1Cl)C(=O)OC(C#N)c1cccc(Oc2ccccc2)c1 (some centres undefined) | inactive | –

Test: CCTE_Mundy_HCI_Cortical_NOG_NeuriteLength: CCTE's Neurite Outgrowth Assay in rat cortical cells for Neurite Length, Mundy Lab (AID 2284213);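 as to AC50: neurites imaged about 48 to 50 h after chemical exposure began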
How it was run: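 First, rat primary cortical cells were plated and, 2 h later, given test chemical as a 1/10 dilution. Finally, βIII-tubulin immunostaining enabled automated imaging of neurite length.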

Structure (SMILES) | outcome | AC50
CS(=O)(=O)c1ccc(C(=O)C2C(=O)CCCC2=O)c(Cl)c1COCC(F)(F)F | inactive | –
Cc1cc(C(F)(C(F)(F)F)C(F)(F)F)ccc1NC(=O)c1cccc(I)c1C(=O)NC(C)(C)CS(C)(=O)=O | inactive | –
Cc1ccccc1OP(=O)(Oc1ccccc1C)Oc1ccccc1C | – | 19.6 µM (active)
CC1(C)[C@H](C(=O)O[C@H](C#N)c2cccc(Oc3ccccc3)c2)[C@@H]1/C=C(\Cl)C(F)(F)F | – | 19.5 µM (active)
OC(Cc1ccccc1Cl)(Cn1[nH]cnc1=S)C1(Cl)CC1 (centres undefined) | inactive | –
CCOCn1c(-c2ccc(Cl)cc2)c(C#N)c(Br)c1C(F)(F)F | – | 22.4 µM (active)
CNC(=O)CSP(=O)(OC)OC | inactive | –
NC(=O)c1ccc(N)nc1 | – | 14 µM (active)
CC(C)[C@@H](Nc1ccc(C(F)(F)F)cc1Cl)C(=O)OC(C#N)c1cccc(Oc2ccccc2)c1 (some centres undefined) | inactive | –

Test: CCTE_Mundy_HCI_Cortical_Synap_Neur_Matur_NeuriteLength: CCTE's Synaptogenesis and Neurite Maturation Assay in rat cortical cells for Neurite Length, Mundy Lab (AID 2284214)
How it was run: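 Cultures of rat primary cortical cells received chemical at DIV 7 and were fixed at DIV 12, after glial arrest with AraC at DIV 5. Neurite length was measured by automated imaging of MAP2 immunofluorescence.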

Structure (SMILES) | outcome | AC50
CS(=O)(=O)c1ccc(C(=O)C2C(=O)CCCC2=O)c(Cl)c1COCC(F)(F)F | inactive | –
Cc1cc(C(F)(C(F)(F)F)C(F)(F)F)ccc1NC(=O)c1cccc(I)c1C(=O)NC(C)(C)CS(C)(=O)=O | inactive | –
Cc1ccccc1OP(=O)(Oc1ccccc1C)Oc1ccccc1C | – | 3.54 µM (active)
CC1(C)[C@H](C(=O)O[C@H](C#N)c2cccc(Oc3ccccc3)c2)[C@@H]1/C=C(\Cl)C(F)(F)F | – | 2.35 µM (active)
OC(Cc1ccccc1Cl)(Cn1[nH]cnc1=S)C1(Cl)CC1 (centres undefined) | – | 42.7 µM (active)
CCOCn1c(-c2ccc(Cl)cc2)c(C#N)c(Br)c1C(F)(F)F | – | 15.5 µM (active)
CNC(=O)CSP(=O)(OC)OC | inactive | –
NC(=O)c1ccc(N)nc1 | – | 9.47 µM (active)
CC(C)[C@@H](Nc1ccc(C(F)(F)F)cc1Cl)C(=O)OC(C#N)c1cccc(Oc2ccccc2)c1 (some centres undefined) | inactive | –

Test: CCTE_Mundy_HCI_Cortical_Synap_Neur_Matur_NeuriteSpotCountPerNeuron: CCTE's Synaptogenesis and Neurite Maturation Assay in rat cortical cells for Neurite Spot Count per Neuron Count, Mundy Lab (AID 2284215)
How it was run: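 Developing rat cortical neurons, with glia suppressed by AraC, are exposed to chemicals from DIV 7 to DIV 12. Automated fluorescence imaging of MAP2-labelled neurites and synaptophysin puncta yields a count per neuron, normalised against DMSO wells.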

Structure (SMILES) | outcome | AC50
CS(=O)(=O)c1ccc(C(=O)C2C(=O)CCCC2=O)c(Cl)c1COCC(F)(F)F | inactive | –
Cc1cc(C(F)(C(F)(F)F)C(F)(F)F)ccc1NC(=O)c1cccc(I)c1C(=O)NC(C)(C)CS(C)(=O)=O | inactive | –
Cc1ccccc1OP(=O)(Oc1ccccc1C)Oc1ccccc1C | – | 3.81 µM (active)
CC1(C)[C@H](C(=O)O[C@H](C#N)c2cccc(Oc3ccccc3)c2)[C@@H]1/C=C(\Cl)C(F)(F)F | – | 2.16 µM (active)
OC(Cc1ccccc1Cl)(Cn1[nH]cnc1=S)C1(Cl)CC1 (centres undefined) | – | 50 µM (active)
CCOCn1c(-c2ccc(Cl)cc2)c(C#N)c(Br)c1C(F)(F)F | – | 13.5 µM (active)
CNC(=O)CSP(=O)(OC)OC | inactive | –
NC(=O)c1ccc(N)nc1 | – | 9.32 µM (active)
CC(C)[C@@H](Nc1ccc(C(F)(F)F)cc1Cl)C(=O)OC(C#N)c1cccc(Oc2ccccc2)c1 (some centres undefined) | – | 4.59 µM (active)

Test: CCTE_Mundy_HCI_Cortical_Synap_Neur_Matur_SynapseCount: CCTE's Synaptogenesis and Neurite Maturation Assay in rat cortical cells for Synapse Count, Mundy Lab (AID 2284218)
How it was run: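 Cells were plated, allowed 2 hr to attach, treated with AraC at DIV 5, then exposed to chemicals from DIV 7 until DIV 12. After fixation and MAP2/synaptophysin immunolabelling, synapses per neuron were quantified by automated imaging against DMSO.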

Structure (SMILES) | outcome | AC50
CS(=O)(=O)c1ccc(C(=O)C2C(=O)CCCC2=O)c(Cl)c1COCC(F)(F)F | inactive | –
Cc1cc(C(F)(C(F)(F)F)C(F)(F)F)ccc1NC(=O)c1cccc(I)c1C(=O)NC(C)(C)CS(C)(=O)=O | inactive | –
Cc1ccccc1OP(=O)(Oc1ccccc1C)Oc1ccccc1C | – | 3.85 µM (active)
CC1(C)[C@H](C(=O)O[C@H](C#N)c2cccc(Oc3ccccc3)c2)[C@@H]1/C=C(\Cl)C(F)(F)F | – | 2.13 µM (active)
OC(Cc1ccccc1Cl)(Cn1[nH]cnc1=S)C1(Cl)CC1 (centres undefined) | – | 50 µM (active)
CCOCn1c(-c2ccc(Cl)cc2)c(C#N)c(Br)c1C(F)(F)F | – | 13.5 µM (active)
CNC(=O)CSP(=O)(OC)OC | inactive | –
NC(=O)c1ccc(N)nc1 | – | 9.12 µM (active)
CC(C)[C@@H](Nc1ccc(C(F)(F)F)cc1Cl)C(=O)OC(C#N)c1cccc(Oc2ccccc2)c1 (some centres undefined) | inactive | –

Test: CCTE_Mundy_HCI_Cortical_Synap_Neur_Matur_NeuriteCount: CCTE's Synaptogenesis and Neurite Maturation Assay in rat cortical cells for Neurite Count, Mundy Lab (AID 2284222);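 as to outcome: exposure from day 7 to day 12 in vitro with readout at day 12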
How it was run: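 In this multiplexed morphology readout, rat primary cortical neurons are fixed at DIV 12 following dosing at DIV 7 and stained for MAP2, synaptophysin and nuclei. High-content image analysis yields neurite count.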

Structure (SMILES) | outcome | AC50
CS(=O)(=O)c1ccc(C(=O)C2C(=O)CCCC2=O)c(Cl)c1COCC(F)(F)F | inactive | –
Cc1cc(C(F)(C(F)(F)F)C(F)(F)F)ccc1NC(=O)c1cccc(I)c1C(=O)NC(C)(C)CS(C)(=O)=O | inactive | –
Cc1ccccc1OP(=O)(Oc1ccccc1C)Oc1ccccc1C | inactive | –
CC1(C)[C@H](C(=O)O[C@H](C#N)c2cccc(Oc3ccccc3)c2)[C@@H]1/C=C(\Cl)C(F)(F)F | – | 3.48 µM (active)
OC(Cc1ccccc1Cl)(Cn1[nH]cnc1=S)C1(Cl)CC1 (centres undefined) | – | 50 µM (active)
CCOCn1c(-c2ccc(Cl)cc2)c(C#N)c(Br)c1C(F)(F)F | – | 16.4 µM (active)
CNC(=O)CSP(=O)(OC)OC | inactive | –
NC(=O)c1ccc(N)nc1 | – | 18.7 µM (active)
CC(C)[C@@H](Nc1ccc(C(F)(F)F)cc1Cl)C(=O)OC(C#N)c1cccc(Oc2ccccc2)c1 (some centres undefined) | inactive | –

— PubChem BioAssay (EPA / NIEHS)
